Compound activity: PubChem BioAssay, several laboratories
Hits are enriched below; roughly 3.3% of the tested compounds scored in any of these assays.
PfM18AAP inh-1: PfM18AAP enzyme inhibition. AID 1822. inhibition, % at 7.35 µM. 290,000 compounds, 1.2% hits. recombinant PfM18AAP, H-Glu-NHMec fluorogenic cleavage;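 active = inhibition above the campaign mean inhibition over all tested compounds plus 3 SD, cut at about 28% in these data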;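 also: 0% = plate median of test compound wells and 100% = 2 mM ZnCl2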
PRMT1 inh: inhibitors of human PRMT1; Q99873; recombinant PRMT1, activity-based probe fluorescence polarization; inhibition, % at 2.79 µM; 370,000 compounds, 1.3% hits;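 active = inhibition above about 21% made by adding two undisclosed values, limit read from the data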
Target sequence (Q99873 whole entry, looked up): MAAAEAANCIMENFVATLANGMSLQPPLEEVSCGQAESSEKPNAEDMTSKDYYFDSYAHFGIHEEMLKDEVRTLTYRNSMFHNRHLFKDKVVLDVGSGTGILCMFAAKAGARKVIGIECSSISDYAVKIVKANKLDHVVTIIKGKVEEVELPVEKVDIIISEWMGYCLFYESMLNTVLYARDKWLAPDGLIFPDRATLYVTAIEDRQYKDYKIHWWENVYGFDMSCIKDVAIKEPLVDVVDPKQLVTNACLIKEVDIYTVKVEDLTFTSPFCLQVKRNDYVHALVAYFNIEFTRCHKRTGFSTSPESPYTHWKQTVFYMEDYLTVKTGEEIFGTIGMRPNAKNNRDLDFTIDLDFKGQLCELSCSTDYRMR
PfG6PD inh: PfG6PD (Plasmodium falciparum) enzyme inhibition; PfGluPho enzyme, NADPH resazurin-diaphorase fluorescence; inhibition, % at 20 µM; 350,000 compounds, 0.78% hits;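 active = inhibition reaching at least a set limit at 20 µM in the primary screen, cut at about 59% in these data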;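 also: 0% = DMSO wells with substrate and 100% = DMSO wells lacking glucose-6-phosphate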
UHRF1 binding: UHRF1 methyl-DNA binding inhibition; AID 687016; inhibition, % at 4.4 µM; UHRF1 binding to methylated oligo, TR-FRET; Q96T88; 370,000 compounds, 0.75% hits; in the data active = inhibition above about 21%;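 also: UHRF1 SRA domain binding a hemimethylated CpG hairpin DNA probe; 0% = median of test compound wells and 100% = reference inhibitor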
MBD2 DNA inh: MBD2-methylated oligo binding inhibition | AID 686964 | TR-FRET, MBD2 binding to methylated oligonucleotide | 370,000 compounds, 0.31% hits | inhibition, % at 4.4 µM | Q9UBB5; in the data active = inhibition above about 13%
PfM18AAP inh-2: PfM18AAP inhibition, confirmation; shares compounds with PfM18AAP inh-1; recombinant PfM18AAP, H-Glu-NHMec fluorogenic cleavage; inhibition, % at 7.35 µM; 2,400 compounds, 28% hits;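 active = mean inhibition over replicate wells above the hit cutoff set for the earlier primary screen, cut at about 29% in these data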;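 also: 0% = median of test compound wells and 100% = 2 mM ZnCl2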
CTSL1 confirm: Cathepsin L (human) inhibition, confirmation; shares compounds with PfM18AAP inh-1; purified cathepsin L1, Z-Leu-Arg-MCA fluorescence; inhibition, % at 5.96 µM; 2,400 tested, under 10 active;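 active = average inhibition across replicates above the hit cutoff set in the earlier primary screen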;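 also: 0% = median of test compound wells and 100% = Z-Phe-Ala-diazomethylketone 1 µM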
The depositor's hits bear a star.

What do the screens show for `COC(=O)C1C(O)=C(C=NCC(C)N=CC2=C(O)C(C(=O)OC)C(C)(C)CC2=O)C(=O)CC1(C)C` (stereo not drawn)?
PfM18AAP inh-1: 47*; PRMT1 inh: 4; PfG6PD inh: 8; UHRF1 binding: 2; MBD2 DNA inh: 5; PfM18AAP inh-2: 21; CTSL1 confirm: -1

What do the screens show for `O=c1[nH]c(/C=C\c2ccc(O)c(O)c2)nc(O)c1[N+](=O)[O-]`?
PfM18AAP inh-1: 78*; PRMT1 inh: 4; PfG6PD inh: 1; UHRF1 binding: 5; MBD2 DNA inh: -4; PfM18AAP inh-2: 76*; CTSL1 confirm: 4

What do the screens show for `CN(C)c1ccc(CNc2ncn[nH]2)cc1`?
PfM18AAP inh-1: 37*; PRMT1 inh: -8; PfG6PD inh: -6; UHRF1 binding: -2; MBD2 DNA inh: -3; PfM18AAP inh-2: -9; CTSL1 confirm: -1

What do the screens show for `O=C1NC[C@H](CCCCN2C[C@H](Cc3ccc(O)cc3)N(CCc3ccccc3)C(=O)C2=O)N(Cc2ccccc2)C1=O`?
PRMT1 inh: -4; UHRF1 binding: -2; MBD2 DNA inh: 4

Results for C[C@H](CO)N1C[C@H](C)[C@H](CN(C)C(=O)c2ccccn2)Oc2cc(C#Cc3ccc(F)cc3)ccc2S1(=O)=O ?
PRMT1 inh: 4; PfG6PD inh: 12; UHRF1 binding: 18; MBD2 DNA inh: 4

How did CC(C)(C)OC(=O)N[C@@H](Cc1ccccc1)c1nnc(S(=O)(=O)Cc2cccc(F)c2)o1 do in these assays?
PfM18AAP inh-1: -121; PfG6PD inh: 40

Results for CC(C)C[C@H]1CNC(=O)C(=O)N1C[C@@H]1CCCN1C[C@H](Cc1ccccc1)N1C[C@H](CC(C)C)N(CC2CCCCC2)C(=O)C1=O ?
PRMT1 inh: 3; UHRF1 binding: 5; MBD2 DNA inh: 7

What do the screens show for `COc1ccc(/C=N/NC(=O)c2c(-c3ccccc3)noc2C)cc1`?
PfM18AAP inh-1: -2; PRMT1 inh: 0; PfG6PD inh: -1; UHRF1 binding: -4; MBD2 DNA inh: -5

Results for Cc1ccc(C)c(CSc2nc3[nH]ncc3c(=O)[nH]2)c1 ?
PfM18AAP inh-1: 8; PRMT1 inh: 3; PfG6PD inh: -10; UHRF1 binding: 1; MBD2 DNA inh: 5

What do the screens show for `Cc1ccc(C(=O)n2cnnc2N)cc1C`?
PfM18AAP inh-1: 44*; PRMT1 inh: -2; PfG6PD inh: 17; UHRF1 binding: 1; MBD2 DNA inh: -1; PfM18AAP inh-2: 57*; CTSL1 confirm: -1

What do the screens show for `CC(=O)C1=C(C)NC(=S)NC1c1ccccc1` (stereo not drawn)?
PRMT1 inh: 2; UHRF1 binding: -1; MBD2 DNA inh: -6

What do the screens show for `C[C@@H]1CN([C@@H](C)CO)C(=O)c2cccc(NC(=O)Nc3cccc4ccccc34)c2O[C@H]1CN(C)S(=O)(=O)c1ccc(Cl)cc1`?
PRMT1 inh: -5; UHRF1 binding: -4; MBD2 DNA inh: -6

Results for CC1(c2ccccc2)CC(=O)N(c2ccc(NC(=O)c3ccccn3)cc2Cl)C1=O (stereo not drawn) ?
PRMT1 inh: 2; UHRF1 binding: 3; MBD2 DNA inh: 2

How did CC(=O)N1CC[n+]2c(-c3ccc(Cl)cc3)csc21 do in these assays?
PfM18AAP inh-1: 39*; PRMT1 inh: 78*; PfG6PD inh: 57; UHRF1 binding: 1; MBD2 DNA inh: 0; PfM18AAP inh-2: 5; CTSL1 confirm: -10

What do the screens show for `Oc1ccc(/C=N/N=C/c2ccc(O)c(O)c2)cc1O`?
PfM18AAP inh-1: 81*; PRMT1 inh: 13; PfG6PD inh: 17; UHRF1 binding: 0; MBD2 DNA inh: 2; PfM18AAP inh-2: 76*; CTSL1 confirm: 6

Results for S=c1nc(-c2ccccc2Cl)[nH][nH]1 ?
PfM18AAP inh-1: 49*; PRMT1 inh: 6; PfG6PD inh: 18; UHRF1 binding: 2; MBD2 DNA inh: -2; PfM18AAP inh-2: 2; CTSL1 confirm: -1

How did O=C(CSc1ccc(Cl)cc1)Nn1cnnc1 do in these assays?
PfM18AAP inh-1: 40*; PRMT1 inh: 3; PfG6PD inh: 12; UHRF1 binding: 1; MBD2 DNA inh: 7; PfM18AAP inh-2: 52*; CTSL1 confirm: -5

How did COC(=O)C(CC(C)C)N(Cc1ccc(Br)cc1)S(=O)(=O)CCl (stereo not drawn) do in these assays?
PRMT1 inh: 0; UHRF1 binding: 0; MBD2 DNA inh: 0

What do the screens show for `CCC(=O)c1ccc(OCC(=O)Nc2nn3cnnc3s2)cc1`?
PfM18AAP inh-1: 66*; PRMT1 inh: 1; PfG6PD inh: -31; UHRF1 binding: -3; MBD2 DNA inh: -2; PfM18AAP inh-2: 40*; CTSL1 confirm: -3

What do the screens show for `O=C(Nn1cnnc1)c1csc2ccccc12`?
PfM18AAP inh-1: 72*; PRMT1 inh: 2; PfG6PD inh: 9; UHRF1 binding: 0; MBD2 DNA inh: -1; PfM18AAP inh-2: 73*; CTSL1 confirm: -5

How did O=C(C1=C[C@H](c2ccc3c(c2)OCO3)C[C@H](OCc2ccc(CO)cc2)O1)N1CCCCCCC1 do in these assays?
PfM18AAP inh-1: 33*; PRMT1 inh: -1; PfG6PD inh: 4; UHRF1 binding: -2; MBD2 DNA inh: -1; PfM18AAP inh-2: -22; CTSL1 confirm: 2

What do the screens show for `FC(F)(F)c1ccc(-n2cnc3ccccc32)nc1`?
PfM18AAP inh-1: 2; PRMT1 inh: -2; PfG6PD inh: -6; UHRF1 binding: -4; MBD2 DNA inh: -6

What do the screens show for `C/C(=N\Nc1ccc2nncn2n1)c1ccco1`?
PfM18AAP inh-1: 45*; PRMT1 inh: -10; PfG6PD inh: 3; UHRF1 binding: 0; MBD2 DNA inh: -1; PfM18AAP inh-2: 19; CTSL1 confirm: 1

How did CCOC(=O)c1c(N)sc(C(=O)Nc2ccccc2F)c1C do in these assays?
PfM18AAP inh-1: 37*; PRMT1 inh: 5; PfG6PD inh: 12; UHRF1 binding: 3; MBD2 DNA inh: 1; PfM18AAP inh-2: -34; CTSL1 confirm: -1

Results for CS(=O)(=O)N1N=C(c2ccco2)CC1c1ccc(Cl)cc1 (stereo not drawn) ?
PfM18AAP inh-1: 0; PRMT1 inh: 4; PfG6PD inh: -7; UHRF1 binding: 1; MBD2 DNA inh: 4

Results for O=C(COC(=O)c1ccc(S(=O)(=O)N2CCCCCC2)cc1)NCc1ccc(Cl)cc1 ?
PRMT1 inh: 0; PfG6PD inh: 7; UHRF1 binding: 0; MBD2 DNA inh: 0

What do the screens show for `O=C1NN(c2ccccc2)C(=O)/C1=C/c1coc2ccccc2c1=O`?
PfM18AAP inh-1: 2; PRMT1 inh: 11; PfG6PD inh: -4; UHRF1 binding: 4; MBD2 DNA inh: 0

Results for COc1cccc(C(=O)n2cnnc2N)c1OC ?
PfM18AAP inh-1: 56*; PfG6PD inh: -1; PfM18AAP inh-2: 51*; CTSL1 confirm: -3
